This is part of a sample that, as a whole, favours compounds with a hit. Of some 83,000 tested, about 20% had one in any assay.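 A percent growth of 40 corresponds to 60% growth inhibition; 0 means no net growth; -100 means all cells died. Active threshold: below 10.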 Values without a mark were called inactive. Calls of active or inactive are those of the source.
Columns and labels:
Experiment in all cases: NCI-60 one-dose screen, 48 h (100 = growth as untreated, 0 = no growth, -100 = all killed)
Details in all cases: 10 µM unless noted
HCT-15 colon = test system: HCT-15 colon
HT29 colon = test system: HT29 colon
SNB-19 CNS = test system: SNB-19 CNS
U251 CNS = test system: U251 CNS
PC-3 prostate = test system: PC-3 prostate
SK-MEL-5 melanoma = test system: SK-MEL-5 melanoma
UACC-62 melanoma = test system: UACC-62 melanoma
SK-MEL-28 melanoma = test system: SK-MEL-28 melanoma
SK-MEL-2 melanoma = test system: SK-MEL-2 melanoma
EKVX NSCLC = test system: EKVX NSCLC
SN12C renal = test system: SN12C renal
UO-31 renal = test system: UO-31 renal
TK-10 renal = test system: TK-10 renal
ACHN renal = test system: ACHN renal
CAKI-1 renal = test system: CAKI-1 renal
A498 renal = test system: A498 renal
CCRF-CEM leukemia = test system: CCRF-CEM leukemia
MOLT-4 leukemia = test system: MOLT-4 leukemia
LOX IMVI melanoma = test system: LOX IMVI melanoma

SMILES | growth (HCT-15 colon) | growth (HT29 colon) | growth (SNB-19 CNS) | growth (U251 CNS) | growth (PC-3 prostate) | growth (SK-MEL-5 melanoma) | growth (UACC-62 melanoma) | growth (SK-MEL-28 melanoma) | growth (SK-MEL-2 melanoma) | growth (EKVX NSCLC) | growth (SN12C renal) | growth (UO-31 renal) | growth (TK-10 renal) | growth (ACHN renal) | growth (CAKI-1 renal) | growth (A498 renal) | growth (CCRF-CEM leukemia) | growth (MOLT-4 leukemia) | growth (LOX IMVI melanoma)
CCc1cccc2c1S/C(=C/c1ccc(OC)cc1)C2=O | 28.1% | 84.5% | 45.2% | 41.7% | 33.9% | 57.2% | 31.2% | 59.3% | 51% | 93.9% | 49.4% | 52.9% | 127% | 54.1% | 6.96% (active) | 104% | 35.7% | 34.5% | –
NCCCNc1nc2ccccc2c2c(=O)c3cc(F)cc(Cl)c3sc12 | 64.1% | 4.38% (active) | 89.4% | -63.9% (active) | 59.4% | 98.3% | 98.7% | 107% | 105% | 91.9% | 82.7% | 58.4% | 106% | 61.9% | 63.1% | 66.3% | 6.83% (active) | 77.7% | 79.4%
Cc1nc2ccccc2c(/C=C/c2ccc(Cl)cc2)c1C(=O)/C=C/c1ccc(C(F)(F)F)cc1 | -31.6% (active) | 3.52% (active) | -80.4% (active) | -84.5% (active) | -52.3% (active) | -94.6% (active) | -59.3% (active) | -69.7% (active) | -31.9% (active) | -60.1% (active) | -70.7% (active) | -100% (active) | -82.8% (active) | -100% (active) | -95.4% (active) | -89.5% (active) | 8.6% (active) | 0.0825% (active) | -89% (active)
CCCCOc1nc2ccc(OC)cc2cc1-c1cc(-c2ccc(Cl)cc2)nc(-c2ccc(Cl)cc2)c1 | 104% | 104% | 93.6% | 102% | 96.9% | – | 93.5% | 104% | 103% | 98.2% | 101% | 90% | 104% | 96.3% | 104% | 83.5% | 103% | – | 101%
C/C=C(\C)C(=O)N[C@H]1[C@@H](OC(C)=O)C[C@]2(C)C3CC[C@@]4(C)C(CC[C@@H]4C(C)N(C)C)C3CCC2[C@H]1O (stereo partly drawn) | 2.88% (active) | 11.3% | 101% | 68.7% | 45% | 5.99% (active) | 13.6% | -35.8% (active) | 97.2% | 62.7% | 75.3% | 10.5% | 65.5% | 67.9% | 65.6% | 85.8% | 39.7% | 65.6% | 16.8%
N#Cc1c(-c2ccc(Cl)cc2)nc(NCCO)[nH]c1=O | 102% | 106% | 102% | 98.7% | 92.4% | 107% | 84.4% | 112% | 94.4% | 157% | 96.2% | 74.5% | 97.9% | 101% | 94.2% | 125% | 113% | 99.5% | 97.3%
CCN1C(=O)N(CC)C2Nn3c(s/c(=C4\C(=O)N(CC(C)C)c5ccccc54)c3=O)=NC21 (stereo not drawn) | 27.3% | 86.4% | 54.7% | 36.3% | 38.1% | 39.9% | 45.3% | 66% | 66.4% | 63.8% | 48.9% | 49.8% | 13.1% | 52.5% | 34.1% | -6.38% (active) | 42.6% | 48.7% | 54.2%
Cc1cccc2c3c(sc12)C(c1ccc(Cl)cc1)C(C#N)=C(N)O3 (stereo not drawn) | 10.3% | 6.24% (active) | 27.6% | 27.2% | 16.2% | 27.1% | 17.6% | 58.6% | 45.7% | 44.5% | 25.2% | 39% | 71.7% | 25.2% | – | -6.58% (active) | 13.2% | 11.9% | 18.4%
NCCCNc1nc2ccccc2c2c(=O)c3cc(F)cc(F)c3sc12 | 77% | -49.7% (active) | 87.1% | -69.2% (active) | 73.8% | 92.3% | 103% | -87.1% (active) | 111% | 96.8% | 80.8% | -95% (active) | 87.1% | -60.3% (active) | 61.1% | 43.5% | -6.51% (active) | 60.7% | 60%
CC1Cc2c(ncn3c(-c4ccc(F)cc4)nnc23)N(C)c2ccccc21 (stereo not drawn) | 72% | 18.3% | 48.5% | 39.3% | 63% | – | 73.5% | 85.4% | 99.6% | 32.8% | 19.8% | 27.6% | 21.8% | 44% | 55.5% | 28.3% | 49.3% | 82.1% | 12.6%
CN1CCN(CC(=O)N2c3cccc4cccc(c34)N(C(=O)CN3CCN(C)CC3)C2c2cn(-c3ccccc3)nc2-c2cccc([N+](=O)[O-])c2)CC1 | -13.6% (active) | -33.5% (active) | 24.9% | -64.4% (active) | 22.6% | -97.8% (active) | -83.6% (active) | -89.5% (active) | -47.6% (active) | 17.8% | -21.5% (active) | 26.2% | -19.4% (active) | -31.1% (active) | 14.4% | 44.6% | -32% (active) | -11.6% (active) | -93.8% (active)
Cc1nc2ccccc2c(/C=C/c2ccccc2)c1C(=O)/C=C/c1ccc(C(F)(F)F)cc1 | -19.9% (active) | 5.76% (active) | -64.9% (active) | -62.1% (active) | -28% (active) | -78.9% (active) | -51.6% (active) | -67% (active) | -22.5% (active) | -28.8% (active) | -61.5% (active) | -96.9% (active) | -51.2% (active) | -98.4% (active) | -76.6% (active) | -59.4% (active) | 9.14% (active) | 4.69% (active) | –
COc1cc2cc(Oc3ccc(NC(=O)Nc4cccc(C(F)(F)F)c4)cc3)c(C)nc2cc1OCCN1CCOCC1 | 27.2% | 35.3% | 30.7% | 28% | 15.7% | 6.62% (active) | 50.8% | 68.8% | – | 25.4% | 47.7% | 51.8% | 66.3% | 21.4% | 56.2% | 64.2% | 23.9% | 6.76% (active) | 38.2%
COc1ccc2c(c1)nc(NNC(=O)c1cnccn1)c1cccn12 | 21.5% | 27.2% | 31.3% | 27.3% | 39.4% | 26.4% | 11.5% | 25.1% | 64.8% | 22.2% | 35.4% | 4.76% (active) | 31.1% | 7.83% (active) | 21.3% | 49.2% | 11.7% | 5.36% (active) | 9.17% (active)
Cc1ccc(-c2cnc3sc(C(=O)NCCc4ccccc4)c(C)n23)cc1 | 97.9% | 113% | 92.1% | 95% | 81.7% | 99.7% | 85.9% | 104% | 108% | 86.8% | 93.2% | 75.1% | 139% | 94.2% | 94.1% | 101% | 64.7% | 87% | 84.4%
